Test results: PubChem BioAssay AID2108 (National Center for Advancing Translational Sciences (NCATS), 2009)
Results filed as inconclusive are left out. The source made the active and inactive calls. Calls follow the shape of the dose curve; as a rule, active = well fitted curve in the direction sought with a large enough effect; inconclusive = small, poorly fitted or top-dose-only effect, or effect the other way, or another doubt; inactive = no such curve, though single readings can be large or run the other way.

molecular target: Alpha-galactosidase A (Homo sapiens) (UniProt P06280); assay: Confirmation of Inhibitors of Human alpha-Galactosidase Using Spleen Homogenate; conditions: alpha-galactosidase enzyme activity; series mostly up to 56.2 µM
Procedure, shortened: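 AC50 values come from Hill-equation fits of normalised 4-methylumbelliferone fluorescence (365/440 nm, read after NaOH/glycine stop). Enzyme source: spleen homogenate; substrate 1 mM final; pH 5.0 citrate buffer; 40 min at 37C; compound titration 0.5 nM–58 uM.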

Alpha-galactosidase A (Homo sapiens), sequence (P06280 32-429 limits assumed): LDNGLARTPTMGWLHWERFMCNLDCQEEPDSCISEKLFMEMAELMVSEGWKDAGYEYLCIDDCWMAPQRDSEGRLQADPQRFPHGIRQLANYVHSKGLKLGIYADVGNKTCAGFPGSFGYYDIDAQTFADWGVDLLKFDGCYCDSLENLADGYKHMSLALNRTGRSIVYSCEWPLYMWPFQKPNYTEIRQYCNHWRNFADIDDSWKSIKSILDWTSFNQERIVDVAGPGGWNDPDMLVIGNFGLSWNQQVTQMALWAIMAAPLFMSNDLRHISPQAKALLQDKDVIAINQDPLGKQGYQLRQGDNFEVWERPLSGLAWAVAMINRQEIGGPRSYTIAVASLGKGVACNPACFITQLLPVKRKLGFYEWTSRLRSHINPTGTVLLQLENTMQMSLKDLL

outcome, inactive:
CCC1OC23CCCCC2C(C#N)(C(=N)O3)C1(C#N)C#N (stereo unspecified), CCC1c2ccc(C)n2CCN1C(=O)Nc1ccccc1C(=O)OC (stereo unspecified), COc1cc(/C=N/Nc2ccc(Cl)c(C(=O)O)c2)ccc1OC(=O)c1ccccc1F, O=c1oc2ccc3ccccc3c2cc1-c1nc(CCCBr)cs1, CCc1ccc(N=CC23c4ccccc4C(c4ccccc42)C2C(=O)N(c4ccc(OC)cc4)C(=O)C23)cc1 (stereo unspecified), O=NOc1ccc(/C=C/c2nccc3c2[nH]c2ccccc23)cc1, CCc1cc(-c2n[nH]c(C)c2-c2nc3ccccc3n2C)c(O)c(CN2CCN(C)CC2)c1O, CCCCn1c(CN2CCN(c3cccc(Cl)c3)CC2)nc2c1c(=O)n(C)c(=O)n2C, Cc1ccc2nc(-c3ccccc3N)[nH]c2c1, COc1ccc(/C=C(/NC(=O)c2ccccc2)C(=O)NC(Cc2c[nH]c3ccccc23)C(=O)O)cc1 (stereo unspecified), O=c1oc2ccc(Cl)cc2cc1-c1nc2c(s1)CCc1ccccc1-2, Cc1cnc(C(=O)Nc2cc(S(=O)(=O)N3CCOCC3)ccc2N2CCN(C)CC2)cn1, COc1ccc(/C=c2\s/c(=C/C(=O)c3ccc(C)cc3)[nH]c2=O)cc1OC, Oc1ccccc1C1CC(c2cccs2)=NC(c2ccc(Cl)cc2)N1 (stereo unspecified), CC1OC(OC2C(CO)OC(OC3C(CO)OC(O)C(O)C3O)C(O)C2O)C(O)C(O)C1NC1C=C(CO)C(O)C(O)C1O (stereo unspecified), O=S(=O)(c1ccccc1Br)N1CCOCC1, CC(=O)Oc1ccc2cc(-c3nc(-c4ccccc4)c(C)s3)c(=O)oc2c1, COCCNS(=O)(=O)c1ccc2c(c1)n(C)c(=O)n2C, Cc1oc2c(O)c(O)ccc2c(=O)c1-c1cnn(-c2ccccc2)c1, CC(C)C[C@H](NC(=O)c1nc[nH]c1C(=O)N[C@@H](CC(C)C)C(=O)OC(C)(C)C)C(=O)OCc1ccccc1, N#Cc1c(N2CCN(c3ccc(F)cc3)CC2)nc(N)c2c(N)nc3c(c12)CC(=O)N3C1CC1, O=S(=O)(c1ccc(Br)cc1)N1CCOCC1, Cc1c(C#N)c(N)nc2c3c(sc12)NC(=O)CC3c1ccc(Cl)cc1 (stereo unspecified), Cc1ccc(-c2nc(-c3cc4ccccc4oc3=O)sc2C)cc1, Cc1ccc2oc(C(=O)Nc3ccc(S(=O)(=O)N4CCCCC4C)cc3)cc(=O)c2c1 (stereo unspecified), O=S(=O)(c1ccccc1)N1CCN(c2ccccc2)CC1, O=c1oc2ccc(Cl)cc2cc1-c1nc2c(s1)CCCC2, Fc1ccc(CNc2ccc(N3CCN(Cc4ccccc4)CC3)cc2)cc1, O=S(=O)(c1ccc2nc(-c3ccco3)c(-c3ccco3)nc2c1)N1CCOCC1, O=C(Cc1ncc(C(F)(F)F)cc1Cl)NCCc1ccccc1, COc1ccc(OC)c(/C=C/C(=O)N(C)CC(=O)Nc2ccc(C)cc2)c1, CCN(CC)c1ccc(-c2nc3cnccn3c2NC2CCCC2)cc1, CNC(=S)/N=C(\Nc1ccc(C)cc1)c1ccccc1, COc1ccc(C(=O)N2CCN(c3ccc([N+](=O)[O-])c(NCCc4ccc(OC)c(OC)c4)c3)CC2)cc1, CC(C)NCC(O)COc1cccc2[nH]ccc12 (stereo unspecified), Clc1ccc(-c2ccnc(Oc3cc(Cl)ccc3Cl)n2)cc1
